Test systems include DU-145 prostate; K-562 leukemia; MALME-3M melanoma; MDA-MB-231 breast; SF-268 CNS; SF-295 CNS; SF-539 CNS; M14 melanoma; HCT-15 colon; HT29 colon; SNB-75 CNS; SNB-19 CNS; U251 CNS; PC-3 prostate; UACC-62 melanoma; LOX IMVI melanoma; SK-MEL-28 melanoma; RXF 393 renal; SK-MEL-5 melanoma.
Common to all, as to test: NCI-60 one-dose screen, 48 h (100 = growth as untreated, 0 = no growth, -100 = all killed)
Holding throughout (details): 10 µM unless noted

About 83,000 compounds went through this panel and 20% of them were active in at least one assay; those are over-represented in the sample as a whole.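 Each cell line was grown in a 96-well plate and treated with one concentration of compound for 48 hours. Values below 10 were considered active.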 A number with no mark means an inactive call. Activity calls are given as the source filed them.

For the molecule `Cc1cccc(NC(=O)[C@@H]2c3ccccc3C(=O)N(c3ccc(Cl)cc3)[C@H]2c2ccc(Cl)cc2)n1`, the growth is 79.8% in the assay with DU-145 prostate; 47.7% with K-562 leukemia; 61.1% in the assay on MALME-3M melanoma; 32.1% with MDA-MB-231 breast; 62.8% in the assay with SF-268 CNS; 24.1% in the assay with SF-295 CNS. Besides, the growth was 71% in the assay on SF-539 CNS; 45.8% with M14 melanoma; 26.1% in the assay on HCT-15 colon; 11% in the assay with HT29 colon; 68.5% in the assay on SNB-75 CNS; 67.5% in the assay on SNB-19 CNS. Moreover, the growth is 43.1% in the assay with U251 CNS; 17.1% in the assay on PC-3 prostate; 44.1% in the assay with UACC-62 melanoma; 80.3% in the assay with LOX IMVI melanoma; 69.2% with SK-MEL-28 melanoma.
On to `O=C(NCCO)Nc1ccc(-c2nc(N3CCOCC3)c3cccn3n2)cc1`, for which the growth in the assay with DU-145 prostate is 11.4%; with K-562 leukemia, 34.4%; in the assay on MDA-MB-231 breast, 4.2% (active); in the assay on RXF 393 renal it was -33.9% (active); in the assay on SF-268 CNS it was 11.1%; with SF-295 CNS it was -23.3% (active). For the same molecule, the growth was 0.904% (active) in the assay with SF-539 CNS; 6.09% (active) with M14 melanoma; 11.5% with HCT-15 colon; 14.4% in the assay with HT29 colon; -31.9% (active) in the assay on SNB-75 CNS; 18.3% in the assay with SNB-19 CNS. Moreover, the growth was 18.3% in the assay on U251 CNS; 9.72% (active) in the assay on PC-3 prostate; -27.6% (active) with SK-MEL-5 melanoma; -37.7% (active) with UACC-62 melanoma; 4.86% (active) with LOX IMVI melanoma; -7.13% (active) in the assay on SK-MEL-28 melanoma.
In the case of `Nc1nc(=S)c2ncn(C3OC(COC(=O)c4ccc(Cl)cc4)C(OC(=O)c4ccc(Cl)cc4)C3OC(=O)c3ccc(Cl)cc3)c2[nH]1` (centres undefined), the growth in the assay with DU-145 prostate is 105%; with MALME-3M melanoma it was 102%; in the assay on MDA-MB-231 breast, 88%; in the assay on SF-268 CNS, 90.4%; in the assay on SF-295 CNS, 114%; with SF-539 CNS, 89.9%. In addition, the growth was 99.4% with M14 melanoma; 95.5% in the assay on HCT-15 colon; 87.9% with HT29 colon; 76.7% in the assay on SNB-75 CNS; 86.9% in the assay with SNB-19 CNS; 38% in the assay with U251 CNS. Also, the growth in the assay on PC-3 prostate was 84.9%; in the assay with SK-MEL-5 melanoma it was 65.7%; in the assay with UACC-62 melanoma, 94.1%; in the assay with LOX IMVI melanoma it was 90.5%; in the assay with SK-MEL-28 melanoma, 82.4%.
Take `COC(=O)[C@@H](C)CNS(=O)(=O)N(c1cc(C(F)(F)F)cc(C(F)(F)F)c1)C1CCN(Cc2ccc(F)cc2)CC1`: the growth was 92.9% in the assay on DU-145 prostate; 43.8% in the assay on MALME-3M melanoma; 71% in the assay on MDA-MB-231 breast; 84.4% in the assay with SF-268 CNS; 81.1% in the assay on SF-295 CNS; 73.5% with SF-539 CNS. In addition, the growth with M14 melanoma was 58.5%; with HCT-15 colon it was 27.9%; in the assay on HT29 colon it was 19.5%; in the assay with SNB-75 CNS it was 65.4%; in the assay on SNB-19 CNS it was 67.7%; in the assay on U251 CNS it was 52.3%. Moreover, the growth is 45.4% in the assay with PC-3 prostate, 69.1% in the assay with UACC-62 melanoma, 48.2% in the assay with LOX IMVI melanoma and 82.9% in the assay with SK-MEL-28 melanoma.
Turning to `CCc1nc2cc(F)c(/C=C/C(=O)NO)cc2c(=O)n1CCc1ccccc1`, the growth with DU-145 prostate is 7.93% (active); with K-562 leukemia, 7.24% (active); in the assay on MDA-MB-231 breast, 15.4%; with RXF 393 renal, -13.5% (active); with SF-268 CNS, 16%; with SF-295 CNS, 11%. Moreover, the growth with SF-539 CNS is 4.01% (active); with M14 melanoma, 15.7%; in the assay on HCT-15 colon, 24.4%; with HT29 colon, 13.2%; in the assay with SNB-75 CNS, 34.8%; with SNB-19 CNS it was 30.2%. The growth in the assay with U251 CNS is 7.95% (active); with PC-3 prostate, 22.6%; in the assay with SK-MEL-5 melanoma, 4.25% (active); in the assay on UACC-62 melanoma, -21.7% (active); with LOX IMVI melanoma, -33.9% (active); in the assay on SK-MEL-28 melanoma, 19.4%.
With `COc1cnc2c(c1)C(=O)c1c-2n(CCCNC2=NCCS2)c(=O)c2cc(Cl)ccc12`, the growth was -76.7% (active) in the assay with DU-145 prostate; -58.3% (active) in the assay on K-562 leukemia; -70.7% (active) in the assay with MDA-MB-231 breast; 39% in the assay with RXF 393 renal; -49.4% (active) in the assay on SF-268 CNS; -93.5% (active) with SF-295 CNS. Also, the growth in the assay with SF-539 CNS was -84.4% (active); in the assay on M14 melanoma it was -70.3% (active); with HCT-15 colon, -69.2% (active); in the assay on HT29 colon it was -82.7% (active); in the assay with SNB-75 CNS, 57.9%; with SNB-19 CNS it was -29.7% (active). In addition, the growth in the assay on U251 CNS was -89.7% (active); with PC-3 prostate it was 20.5%; in the assay on SK-MEL-5 melanoma, 39.4%; in the assay on UACC-62 melanoma, -76.6% (active); in the assay with SK-MEL-28 melanoma it was 90.8%.
With `Nc1nc(N)c2cc(CNc3ccc(C(=O)NC(CC(=O)O)C(=O)O)cc3)ccc2n1` (centres undefined), the growth with DU-145 prostate was 26.7%; in the assay with MALME-3M melanoma it was 81.3%; in the assay on MDA-MB-231 breast it was 95.8%; in the assay on SF-268 CNS, 29.7%; with SF-295 CNS, 28.5%; with SF-539 CNS it was 15.6%. Also, the growth with M14 melanoma was 16.7%; in the assay with HCT-15 colon it was 36.9%; in the assay on HT29 colon it was 19.8%; in the assay on SNB-75 CNS it was 52.8%; in the assay on SNB-19 CNS it was 43.4%; in the assay on U251 CNS, 38.1%. Besides, the growth with PC-3 prostate was 31.2%; with SK-MEL-5 melanoma it was 21.8%; in the assay on UACC-62 melanoma, 3.72% (active); in the assay on LOX IMVI melanoma, 15.2%; in the assay on SK-MEL-28 melanoma, 54.3%.
Consider `Nc1cc2c(cc1Br)-c1c(C(=O)O)cccc1C2O` (centres undefined), for which the growth was 110% in the assay on DU-145 prostate; 98.2% in the assay with MALME-3M melanoma; 98.3% in the assay on MDA-MB-231 breast; 115% in the assay with SF-268 CNS; 118% with SF-295 CNS; 98.6% with SF-539 CNS. Moreover, the growth is 98.9% in the assay on M14 melanoma; 108% with HCT-15 colon; 106% with HT29 colon; 90.2% with SNB-75 CNS; 99.5% in the assay with SNB-19 CNS; 97.4% in the assay on U251 CNS. The growth was 82.2% in the assay with PC-3 prostate; 99.9% in the assay with SK-MEL-5 melanoma; 90.9% with UACC-62 melanoma; 95.8% in the assay with LOX IMVI melanoma; 102% with SK-MEL-28 melanoma.
For `Cc1ccc(-c2nc3ccc(Cl)cn3c2NC2CCCCC2)o1`, the growth in the assay with DU-145 prostate is 104%; with K-562 leukemia, 74.5%; with MDA-MB-231 breast it was 84.7%; in the assay on RXF 393 renal, 83.1%; with SF-268 CNS, 80%; in the assay on SF-295 CNS it was 91.3%. Further, the growth in the assay with SF-539 CNS was 95.4%; in the assay on M14 melanoma it was 101%; in the assay on HCT-15 colon, 66.8%; with HT29 colon, 48.4%; with SNB-75 CNS, 83.5%; in the assay with SNB-19 CNS it was 97.4%. For the same molecule, the growth in the assay with U251 CNS was 86.8%; with PC-3 prostate, 45.4%; in the assay with SK-MEL-5 melanoma, 66.4%; with UACC-62 melanoma, 72.4%; in the assay with SK-MEL-28 melanoma, 100%.

The values above are taken from PubChem BioAssay (NCI).
